{"source": "paper PMC4102417"}
{"system": "murine 3T3 fibroblasts", "test": "primary screen, percent viability or growth; higher = less effect of the substance", "procedure": "Similarly, for measuring the cytotoxicity concentration (CC50) for 3T3 fibroblast cells, cultures were incubated with drugs for 72 hours and developed using Alamar Blue (Alamar Biosciences Inc, Sacramento, CA) as previously described.", "units": {"Mammalian (3T3) cell % growth at 10 uM": "%"}}
{"smiles": "COc1ccc2c(c1)OC/C(=C/c1ccc(OC)c(O)c1)C2=O", "Mammalian (3T3) cell % growth at 10 uM": 8.8}
{"smiles": "C1CCC(C(CC2CCCCN2)C2CCCCC2)CC1.O=C(O)/C=C\\C(=O)O", "note": "(stereo not drawn)", "Mammalian (3T3) cell % growth at 10 uM": -0.2}
{"smiles": "CC(=O)OC1CC2C(C)(C)C(=O)C3OC3C2(C)C2CCC3(C)C(c4ccoc4)OC(=O)C4OC43C12C", "note": "(stereo not drawn)", "Mammalian (3T3) cell % growth at 10 uM": 73.4}
{"smiles": "COc1cc2ccc(=O)oc2c(O)c1O", "Mammalian (3T3) cell % growth at 10 uM": 100}
{"smiles": "CCC(=C(c1ccccc1)c1ccc(OCCN(C)C)cc1)c1ccccc1", "Mammalian (3T3) cell % growth at 10 uM": 97}
{"smiles": "COc1c(-c2coc3cc4c(cc3c2=O)CC(O)C(C)(C)O4)ccc2c1C=CC(C)(C)O2", "note": "(stereo not drawn)", "Mammalian (3T3) cell % growth at 10 uM": 59}
{"smiles": "CC[C@@H]1/C=C/C=C/C[C@H](C)[C@@H](O)[C@](C)(O)C(=O)[C@H](C)[C@@H](O)[C@H](C)C(=O)[C@H](C)[C@@H](O)[C@H](C)/C=C/C(=O)O[C@H]2[C@@H](C)[C@@H](CC1)O[C@@]1(CC[C@@H](C)[C@@H](C[C@@H](C)O)O1)[C@@H]2C", "Mammalian (3T3) cell % growth at 10 uM": 57.7}
{"smiles": "O=C(/C=C/c1ccc(O)c(O)c1)OCCc1ccccc1", "Mammalian (3T3) cell % growth at 10 uM": 1.4}
{"smiles": "CCCCC1C(=O)N(c2ccccc2)N(c2ccc(O)cc2)C1=O", "note": "(stereo not drawn)", "Mammalian (3T3) cell % growth at 10 uM": 72.8}
{"smiles": "COc1cc(O)c(C(=O)/C=C/c2ccc(OC)c(O)c2)c(OC)c1", "Mammalian (3T3) cell % growth at 10 uM": 6}
{"smiles": "CC1(C)C(=O)C=CC2(C)C1CC(=O)C1(C)C2CCC2(C)C(c3ccoc3)OC(=O)C3OC321", "note": "(stereo not drawn)", "Mammalian (3T3) cell % growth at 10 uM": 75.8}
{"smiles": "CC(=O)OC1CC2C(C)(C)C(=O)C=CC2(C)C2CCC3(C)C(=CC(=O)OC3c3ccoc3)C12C", "note": "(stereo not drawn)", "Mammalian (3T3) cell % growth at 10 uM": 56.1}
{"smiles": "CC1OC(=O)C(C(C)C)NC(=O)C(C(C)C)OC(=O)C(C(C)C)NC(=O)C(C)OC(=O)C(C(C)C)NC(=O)C(C(C)C)OC(=O)C(C(C)C)NC(=O)C(C)OC(=O)C(C(C)C)NC(=O)C(C(C)C)OC(=O)C(C(C)C)NC1=O", "note": "(stereo not drawn)", "Mammalian (3T3) cell % growth at 10 uM": 16.4}
{"smiles": "CCCCC(CC)CNC(=N)NC(=N)NCCCCCCNC(=N)NC(=N)NCC(CC)CCCC.Cl.Cl", "note": "(stereo not drawn)", "Mammalian (3T3) cell % growth at 10 uM": 12.3}
{"smiles": "CC(C)=CCc1c2c(c3occ(-c4ccc(O)c(O)c4)c(=O)c3c1O)C=CC(C)(C)O2", "Mammalian (3T3) cell % growth at 10 uM": 4.1}
{"smiles": "C=CC(C)(O)CCC1C(=C)CC(O)C2C(C)(C)CCCC12C", "note": "(stereo not drawn)", "Mammalian (3T3) cell % growth at 10 uM": 74}
{"smiles": "OCCN1CCN(CCCN2c3ccccc3Sc3ccc(Cl)cc32)CC1", "Mammalian (3T3) cell % growth at 10 uM": 66.6}
{"smiles": "CNc1ccc(C(=O)CC(O)CCC(C)C2OC(=O)CC(O)CC(=O)CC(O)CC(O)CC(O)CC(O)CC3(O)CC(O)C(C(=O)OC)C(CC(O[C@@H]4O[C@H](C)[C@@H](O)[C@H](N)[C@@H]4O)/C=C/C=C/C=C/C=C\\C=C/C=C/C=C/C2C)O3)cc1", "note": "(stereo partly drawn)", "Mammalian (3T3) cell % growth at 10 uM": 97.3}
{"smiles": "Clc1ccc(COC(Cn2ccnc2)c2ccc(Cl)cc2Cl)c(Cl)c1", "note": "(stereo not drawn)", "Mammalian (3T3) cell % growth at 10 uM": 100}
{"smiles": "COC(=O)C1(C)CCCC2(C)c3ccc(C(C)C)cc3C(=O)CC12", "note": "(stereo not drawn)", "Mammalian (3T3) cell % growth at 10 uM": 91.8}
{"smiles": "COC(=O)c1cc(O)c(=O)c2c(O)c(O)ccc2c1", "Mammalian (3T3) cell % growth at 10 uM": 92.2}
{"smiles": "C=C1c2c(Cl)ccc(O)c2C(O)=C2C(=O)[C@]3(O)C(=O)/C(=C(/N)O)C(=O)[C@@H](N(C)C)[C@@H]3[C@@H](O)[C@H]12.O=C(O)c1cc(S(=O)(=O)O)ccc1O", "Mammalian (3T3) cell % growth at 10 uM": 60.9}
{"smiles": "COc1c(O)cc2oc3cc(O)c(CC=C(C)C)c(O)c3c(=O)c2c1CC=C(C)C", "Mammalian (3T3) cell % growth at 10 uM": 5.5}
{"smiles": "CN1CCc2c(c3ccccc3n2Cc2ccccc2)C1.O=S(=O)(O)c1cccc2c(S(=O)(=O)O)cccc12", "Mammalian (3T3) cell % growth at 10 uM": 100}
{"smiles": "COc1ccc2cc3[n+](cc2c1OC)CCc1cc2c(cc1-3)OCO2", "Mammalian (3T3) cell % growth at 10 uM": 75.8}
{"smiles": "N[C@H](C(=O)O)[C@@H]1CC(Cl)=NO1", "Mammalian (3T3) cell % growth at 10 uM": 48.2}
{"smiles": "CC12C=CC(=O)C=C1CCC1C2CCC2(C)C(=O)CCC12", "note": "(stereo not drawn)", "Mammalian (3T3) cell % growth at 10 uM": 72.1}
{"smiles": "CCOC(=O)C(CCc1ccccc1)NC1CCc2ccccc2N(CC(=O)O)C1=O.Cl", "note": "(stereo not drawn)", "Mammalian (3T3) cell % growth at 10 uM": 66.8}
{"smiles": "COc1ccc(-c2cc(=O)c3ccccc3o2)cc1", "Mammalian (3T3) cell % growth at 10 uM": 100}
{"smiles": "C[C@H]1COC2=C1C(=O)C(=O)c1c2ccc2c1CCCC2(C)C", "Mammalian (3T3) cell % growth at 10 uM": 87}
{"smiles": "Oc1ccc(Cl)c2cccnc12", "Mammalian (3T3) cell % growth at 10 uM": 49.7}
{"smiles": "CN1CCCC(n2nc(Cc3ccc(Cl)cc3)c3ccccc3c2=O)CC1.Cl", "note": "(stereo not drawn)", "Mammalian (3T3) cell % growth at 10 uM": 95.1}
{"smiles": "C[C@@](Cc1ccc(O)c(O)c1)(NN)C(=O)O", "Mammalian (3T3) cell % growth at 10 uM": 17.7}
